Screening data: PubChem BioAssay, National Center for Advancing Translational Sciences (NCATS)
A selection: hits, their analogues and other compounds. The true share with any hit is near 3.8%.
ATXN2 expr inh – reduces ATXN2 reporter expression in HEK-293 cells; HEK-293 ATXN2-luciferase reporter, luminescence, 24 h; Potency, µM (highest dose often 57 µM), actives largely listed as inhibitors; 360,000 tested, 0.72% active; AID 1745845; note: nearly all actives have a fitted effect of over 55% in size
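ATXN2-luciferase reporter cells (luciferase flanked by upstream and downstream ATXN2 gene portions) were treated 24 h at 37 °C with compounds at up to 57 uM. SteadyGlo luminescence gave expression; GF-AFC fluorescence gave viability.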
HepG2 tox – kills HepG2 cells in TGF-b inhibitor counter-screen | HepG2 CAGA-GFP viability, ATP luminescence, 18 h | AID 588856 | Potency, µM (series often up to 46.1 µM), most hits filed as cytotoxic | 410,000 tested, 0.76% active
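HepG2 CAGA-GFP cells (1000/well, DMEM with 1% FBS) received compound, then TGF-beta at 500 pg/mL final, and were incubated 18 hours at 37 degrees C. Viability was read by CellTiter-Glo luminescence. Media-only wells were set as complete cell-killing and DMSO as no toxicity.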
ATXN viability – reduces viability in counter-screen for ATXN expression inhibitors | S2 cells (HEK-293 line with an ATXN2-luciferase reporter) viability, CellTiter-Fluor protease fluorescence, 24 h | Potency, µM (top dose mostly 56.7 µM), actives largely listed as cytotoxic | 400,000 tested, 0.49% active | AID 651635; note: nearly all actives have a fitted effect of over 40% in size
TGFb SMAD3 inh – TGF-b pathway inhibition; HepG2 CAGA-GFP TGF-b/SMAD3 reporter, GFP fluorescence, 18 h; TGF-beta stimulated, 500 pg/mL final; Potency, µM (series often up to 46.1 µM), hits mostly inhibitors; 410,000 tested, 1.2% active; AID 588855; note: nearly all actives have a fitted effect of over 65% in size
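Using HEPG2 CAGA-GFP reporter cells at 1000 cells/well, we pinned test compounds, stimulated with recombinant TGF-beta (500 pg/mL final) and measured total well GFP after 18 h.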
Nrf2 inh – inhibitors of Nrf2 signaling; A549 ARE-Fluc reporter, luciferase luminescence, 18-24 h; Potency, µM (series often up to 46 µM), usual class: inhibitors; 360,000 tested, 2.1% active; AID 504444; note: nearly all actives have a fitted effect of over 60% in size
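Concentration-response testing used A549 ARE_Fluc cells at 5000 cells/well. Following an 18-24 h compound incubation, viability was read by fluorescence (Ex 405/Em 525) and luciferase output by luminescence.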
A549 tox – A549 cytotoxicity, counter-screen for Nrf2 inhibitors; A549 ARE-Fluc cells, CellTiter-Fluor viability, 18-24 h; Potency, µM (series often up to 46 µM), most hits filed as inhibitors; 390,000 tested, 0.16% active; AID 504648
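Cytotoxicity counterscreen: CellTiter-Fluor fluorescence was measured in A549 ARE_Fluc cells after 18-24 h of compound exposure in a concentration series. The subsequent BugLite luminescent read reports ARE-luciferase activity.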
Hits are given with their value; [ ] = another dose, or the depositor's remark. Calls come from the whole dose curve; as a rule, active = well fitted curve in the direction sought with a large enough effect; inconclusive = small, poorly fitted or top-dose-only effect, or another doubt; inactive = no such curve, though single readings can be large; an effect the other way counts as inactive or inconclusive.

For CC(C)(C)OC(=O)N1CCC(C(=O)Nc2cccc(C(=O)NCCCc3ccccc3)c2)CC1 the results were ATXN2 expr inh inactive, HepG2 tox inactive, ATXN viability inconclusive, TGFb SMAD3 inh inactive, Nrf2 inh 23µM and A549 tox inactive.
For CCOc1ccc(CN(C)c2ccc(S(=O)(=O)N3CCN(C)CC3)cc2[N+](=O)[O-])cc1OC the results were ATXN2 expr inh inactive, HepG2 tox inactive, ATXN viability inactive, TGFb SMAD3 inh inconclusive, Nrf2 inh 16µM and A549 tox inactive.
For CCN(Cc1ccc(OC)c(F)c1)C(=O)/C=C/c1ccc(S(=O)(=O)N2CCOCC2)cc1 the results were HepG2 tox inactive, TGFb SMAD3 inh inactive, Nrf2 inh inconclusive and A549 tox inactive.
For O=C(C1=C[C@@H](c2ccc(C(F)(F)F)cc2)C[C@@H](OCc2ccc(CO)cc2)O1)N1CCN(Cc2ccc3c(c2)OCO3)CC1 the results were ATXN2 expr inh inconclusive, HepG2 tox inactive, ATXN viability inconclusive, TGFb SMAD3 inh inconclusive, Nrf2 inh 16µM and A549 tox inactive.
Screening Cc1cc(C(=O)CSc2nc(N)cc(=O)[nH]2)c(C)n1-c1ccc(OC(F)F)cc1 returned ATXN2 expr inh inactive, HepG2 tox inactive, ATXN viability inactive, TGFb SMAD3 inh inactive, Nrf2 inh 18µM and A549 tox inactive.
CCN(C(=O)C1CCN(c2ncnc3c2nc2n3CCCCC2)CC1)c1cccc(Cl)c1 was read as HepG2 tox inactive, TGFb SMAD3 inh 11µM, Nrf2 inh inactive and A549 tox inactive.
O=C(O)CSc1nnc2c(n1)[nH]c1ccccc12 was read as ATXN2 expr inh inactive, HepG2 tox inactive, ATXN viability inactive, TGFb SMAD3 inh inactive, Nrf2 inh inactive and A549 tox inactive.
For COc1ccc(/C=N\NC(=O)c2sccc2C)cc1Cn1nc(C)cc1C the results were ATXN2 expr inh inactive, HepG2 tox inactive, ATXN viability inactive, TGFb SMAD3 inh inactive, Nrf2 inh inactive and A549 tox inactive.
For CCOC(=O)c1ccc(N2C(=O)c3[nH]nc(-c4ccc(C)cc4)c3C2c2ccc(O)c(OCC)c2)cc1 (stereo not given) the results were ATXN2 expr inh inconclusive, HepG2 tox inactive, ATXN viability inconclusive, TGFb SMAD3 inh inconclusive, Nrf2 inh 21µM and A549 tox inactive.
CC1(C)CC(=O)C=C(c2ccc(-c3cnc4ccccc4c3)cc2)C1=O was read as ATXN2 expr inh inconclusive, HepG2 tox inactive, ATXN viability 7.9µM and TGFb SMAD3 inh inactive.
For CC(=O)Nc1ccc(NC(=O)CSc2ccc3nnc(-c4cccnc4)n3n2)cc1 the results were ATXN2 expr inh inactive, HepG2 tox inactive, ATXN viability inactive, TGFb SMAD3 inh inactive, Nrf2 inh inactive and A549 tox inactive.
`COc1ccc(CN2CCc3ccccc3C2)c(OC)c1OC` gave ATXN2 expr inh inactive, HepG2 tox inactive, ATXN viability inconclusive, TGFb SMAD3 inh inactive, Nrf2 inh inactive and A549 tox inactive[1.84 µM].
`CC1(C)CC(=O)C2=C(C1)c1c(ccc3ccccc13)NC2c1ccc(Br)o1` (stereo not given) gave ATXN2 expr inh inactive, HepG2 tox 20µM, ATXN viability inconclusive, TGFb SMAD3 inh inactive, Nrf2 inh inconclusive and A549 tox inconclusive.
`COc1ccc(S(=O)(=O)N2CCN(C(=O)CSC(=S)N3CCCC3)CC2)cc1` gave HepG2 tox 15.8µM, ATXN viability inactive, TGFb SMAD3 inh inconclusive, Nrf2 inh inactive and A549 tox inactive.
`Cc1onc(-c2cccc(Cl)c2Cl)c1C(=O)O/N=C(\N)c1ccc([N+](=O)[O-])o1` gave ATXN2 expr inh inactive, HepG2 tox inactive, ATXN viability inactive, TGFb SMAD3 inh inconclusive, Nrf2 inh inactive and A549 tox inactive.
CCOc1ccccc1NC(=O)n1ncc2cc(Cl)ccc21 was read as ATXN2 expr inh inactive, HepG2 tox inactive, ATXN viability inactive, TGFb SMAD3 inh inactive, Nrf2 inh inactive and A549 tox inactive.
`COCCCNC(=O)CSc1nc(-c2ccc(OC)cc2)[nH]c1-c1ccc(OC)cc1` gave ATXN2 expr inh inactive, HepG2 tox inactive, ATXN viability inactive, TGFb SMAD3 inh inconclusive, Nrf2 inh inactive and A549 tox inactive.
